± gives the uncertainty stated by the source.

The test system of this assay is HEK293T-Rex XBP1-RLuc. The assay can be described thus: XBP1-RLuc splicing reporter activation, triplicate, relative to 500 nM thapsigargin (% of thapsigargin); higher = stronger IRE1/XBP1s reporter activation. The settings on record: 6.8 µM; 18 h; screen: confirmation. The protocol: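 HEK293T-Rex cells stably expressing the ERSE-firefly luciferase (BiP promoter, ATF6-preferring) or XBP1-splicing Renilla luciferase (IRE1/XBP1s) reporter, 1536-well plates, compound at 6.8 µM for 18 hr at 37 °C; luminescence read […] and expressed as % activation = 100*(compound - median DMSO)/(median 500 nM thapsigargin - median DMSO). Primary screen was single-pass; confirmation screen in triplicate (mean ± SD).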
`CCOc1cccc(C(=O)Nc2ccc(-c3nc4ccc(C(=O)c5ccccc5)cc4[nH]3)cc2)c1`: the “XBP1-RLuc splicing reporter activation” value came out at 94 ± 5. Under `Cc1ccc(O)c(-c2cc(-c3cccs3)[nH]n2)c1` stands 7.79 ± 0.86; under `Cc1ccc(O)c(NC(=O)CN(C)S(=O)(=O)c2ccc(Cl)cc2)c1`, 15.1 ± 3.3; under `COc1ccc(C(=O)Nc2nnc(-c3cccs3)s2)cc1`, 0.956 ± 0.85. As for `N#CC1=C(N)Oc2c(ccc3ccccc23)C1c1ccccc1` (stereo not given), the “XBP1-RLuc splicing reporter activation” value turned out to be 14.2 ± 1.1. The same measure for `Cc1cc(C)nc(/N=C(\N)Nc2ccc(OCc3ccccc3)cc2)n1`: 78.3 ± 5.3; for `COc1cccc(-c2cc(C(=O)Nc3cc(C)ccc3O)on2)c1`: 12.2 ± 1.9. Under `COc1ccc(-c2csc(-c3ccc(O)cc3)n2)cc1` stands 8.78 ± 1.3; under `COc1ccccc1/C=N/Nc1nc(-c2ccccc2)cc(=O)[nH]1`, 7.58 ± 1.9; under `O=C(NC1CCCC1)c1cc(-c2cccs2)on1`, 4.95 ± 0.3. The same measure for `CC(C)CNC(=O)c1cc(-c2ccc(F)cc2)no1`: 4.97 ± 1.2; for `COc1cccc(C2=NOC(C(=O)Nc3cc(C)ccc3O)C2)c1` (stereo not given): 14.1 ± 0.22. Turning to `COc1ccc(-c2nn(-c3ccccc3)cc2/C=C/C(=O)O)cc1[N+](=O)[O-]`, the “XBP1-RLuc splicing reporter activation” value is 8.64 ± 1.1.

Take `Cc1cc2nc(-c3ccc(SCC#N)nc3)[nH]c2cc1C`: the “XBP1-RLuc splicing reporter activation” value was 2.7 ± 0.91. The same measure for `Cc1ccccc1-c1cc(=O)c2cc(Cl)ccc2o1`: 8.38 ± 3.8; for `CCOc1ccc(/C=C(\C#N)c2[nH]nc(N)c2C#N)cc1OCC`: 7.63 ± 1; for `CCCCCCOc1ccc(/C(C)=N/NC2=NCCN2)cc1[N+](=O)[O-]`: 15 ± 0.76. Under `OCCNc1nc(Nc2ccc(Br)cc2)nc2ccccc12` stands 23.4 ± 2.2; under `Oc1ccc(-c2csc(-c3cccnc3)n2)cc1O`, 15.2 ± 0.9. As to `NN1C(=O)/C(=C/c2ccc(O)c(O)c2)SC1=S`, the “XBP1-RLuc splicing reporter activation” value is 16.7 ± 0.56.

On to `COC(=O)c1ccc2c(COC(C)=O)c(OC(C)=O)ccc2c1COC(C)=O`, for which the “XBP1-RLuc splicing reporter activation” value is 24.5 ± 2.2. `COc1cccc(/C=N/NC(=O)c2ccc(NC(=O)c3ccc(C)cc3)cc2)c1O`: the “XBP1-RLuc splicing reporter activation” value stood at 86.3 ± 12. With `CCCCNNC(=O)c1ccc(Br)cc1`, the “XBP1-RLuc splicing reporter activation” value worked out at 9.12 ± 0.67. Under `COC(=O)c1c(NC(=O)CCl)sc(C(=O)Nc2cccc([N+](=O)[O-])c2)c1C` stands 12.1 ± 0.46; under `Nc1ccccc1NC(=O)c1ccc(Cl)cc1`, 10 ± 0.7; under `Cc1ccc(O)c(N=CC2=C(O)c3ccccc3C2=O)c1`, 24.1 ± 1.3. Turning to `COc1ccc(-c2csc(N(CC3CCCO3)C(=O)CCl)n2)cc1` (stereo not given), the “XBP1-RLuc splicing reporter activation” value was 2.74 ± 0.89. The same measure for `N#Cc1c(NC(=O)c2cccc(F)c2)sc2c1CCC2`: 2 ± 0.56. `CC(=O)N1CCc2c([nH]c3ccccc23)C12CCN(CCCOc1ccccc1)CC2`: the “XBP1-RLuc splicing reporter activation” value was found to be 65.9 ± 4. Turning to `COc1cn(-c2ccc(F)cc2)nc1C(=O)Nc1ccccc1SC`, the “XBP1-RLuc splicing reporter activation” value amounted to 15.5 ± 1.8.

As to `Cc1cc(C)nc(Nc2nc(-c3ccc(O)c(O)c3)cs2)n1`, the “XBP1-RLuc splicing reporter activation” value was 13.9 ± 9.7. On to `Nc1nc(Nc2ccccc2)cc(-c2ccccc2)n1`, for which the “XBP1-RLuc splicing reporter activation” value was 1.44 ± 0.87. For `COc1ccc(/C=C(\C#N)c2nc3ccccc3n2C)cc1`, the “XBP1-RLuc splicing reporter activation” value was -0.499 ± 0.016. `CCc1ccc(NC(=O)/C=C/c2ccco2)cc1`: the “XBP1-RLuc splicing reporter activation” value stood at 4.88 ± 0.83. Under `CC(C)CC(c1nnnn1C1CCCC1)N1CCN(C(=O)c2ccco2)CC1` (stereo not given) stands 10.6 ± 2.2. Regarding `CCCc1cc(C(=O)Nc2cc(C)ccc2O)no1`, the “XBP1-RLuc splicing reporter activation” value was 24.5 ± 4.7.

As to `CCCCNc1ncnc2c1cnn2-c1ccc(Cl)cc1`, the “XBP1-RLuc splicing reporter activation” value worked out at 1.56 ± 1.6. Under `O=C(N/N=C\C(Br)=C\c1ccccc1)c1n[nH]c2c1CCCC2` stands 7.86 ± 1.6; under `COc1ccc2[nH]c3c(N4CCCCC4)ncnc3c2c1`, 4.28 ± 0.66; under `Oc1ccc(/C=N/Nc2cccc3cccnc23)cc1O`, 17.3 ± 2.3.

Source of the values: the supplement of paper PMC4954754.
